The values below come from PubChem BioAssay (NCATS).

Test [1] concerns the target Lysosomal acid glucosylceramidase (Homo sapiens) (UniProt P04062). As to the kind of experiment: Glucocerebrosidase-p2 (AID 348; in the data active = potency below about 10 µM; note: potency is the fitted concentration of half-maximal effect). The following applies: purified GBA, blue fluorogenic substrate, 40 min. The gist of the method:
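Compounds titrated from 0.6 nM upwards against 0.2 nM enzyme in pH 5.9 citric acid/KH2PO4, taurocholate, tween-20; blue fluorogenic substrate 80 uM, 40 min room temperature, stopped and read Ex 365/Em 440 for AC50.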

For test [2], the target named is Cytochrome P450 1A2 (Homo sapiens) (UniProt P05177). Description: p450-cyp1a2 (AID 410; calls by dose curve; note: potency is the fitted concentration of half-maximal effect). The following applies: recombinant CYP1A2, luciferin-ME demethylation, luminescence; series mostly up to 57 µM. The gist of the method:
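20nM CYP1A2 with 100uM Luciferin-ME (at Km) in 100mM KPO4; compound preincubated 10 min, NADPH regeneration added, 60 min at room temperature. Luciferin quantified by luminescence after detection reagent; normalized to 57 uM furafylline.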

Test [3] is described as follows: NFAT Signaling Pathway (AID 444; active = well fitted curve in either direction with a large enough effect, not every such curve was filed as active;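 note: carbachol stimulus at about its EC50 of 1 µM final; % is set by controls: 0 for no effect and ±100 for the full control effect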). Conditions: Jurkat NFAT-bla M1, carbachol, beta-lactamase ratio, 5 h; at 7.69 µM (top of the series) unless noted. The gist of the method: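 Jurkat cells with NFAT-driven β-lactamase reporter and co-expressed M1 receptor, stimulated with carbachol (final 1 uM, ~EC50), compound titration, 5 h at 37 °C. CCF4 loaded 1 h at RT; 460/530 nm ratio gave %activity and AC50.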

Test [4] is described as follows: Stat Signaling Pathway (AID 446; active = well fitted curve in either direction with a large enough effect, not every such curve was filed as active;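 note: ME-180 cervical cancer cells given 40 pM IL-6 alongside compound; SIE-controlled beta-lactamase reporter measured as 460/530 nm FRET emission ratio; % is set by controls: 0 for no effect and ±100 for the full control effect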). Conditions: ME-180 SIE beta-lactamase reporter, IL-6 stimulated, 5 h; series mostly up to 7.69 µM. In short, it runs like this:
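ME-180 cells carrying a SIE-driven beta-lactamase reporter are stimulated with 40 pM IL-6 for 5 h at 37C in the presence of compound. The 460/530 nm FRET substrate ratio is read after 2.5 h at RT. Data are normalised to 300 pM IL-6 and to 125 nM JAK inhibitor controls.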

Test [5] concerns the target Glucocorticoid receptor (Homo sapiens) (UniProt P04150). As to the kind of experiment: GR-GFP Redistribution (AID 450;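 active = compounds whose dose series gives a full or clear partial fitted curve of increased nuclear translocation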; note: potency is the fitted concentration of half-maximal effect). Conditions: U2OS GR-GFP nuclear translocation, laser cytometry, 2 h.
Test [6] shares this target. Description: GR-EFC Redistribution (AID 451; calls by dose curve; note: potency is the fitted concentration of half-maximal effect). The following applies: CHO-K1 GR-EFC translocation, beta-gal luminescence, 2 h. In short, it runs like this:
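CHO-K1 cells expressing nuclear EA and GR-ED fragments of b-gal; compounds titrated up to 46 uM final, 2 h at 37 C. GR nuclear translocation read as complemented b-gal luminescence after 1 h RT detection.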

Test [7] addresses 3',5'-cyclic-AMP phosphodiesterase 4B (Homo sapiens) (UniProt Q07343). As to the kind of experiment: qHTS Assay for Inhibitors of PDE-IV (AID 607; active = well fitted activation curve with a large enough effect in the main read-out, with a control signal flat, not every such curve was filed as active; note: % of control where 0% means no effect). The following applies: HEK293 ACTOne CNG channel cells, membrane potential fluorescence; series mostly up to 22.9 µM. The gist of the method: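 HEK293 ACTOne cells with CNG channel (1000/well), endogenous PDE4; membrane potential dye, compounds up to 22.9 uM final. Fluorescence Ex 535/Em 590; RO 20-1724 (100 uM final) as reference.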
For orientation: qHTS replaces the single test concentration by a dilution series.

In test [8] the target is Cytochrome P450 2C9 (Homo sapiens) (UniProt P11712). Description: qHTS Assay for Inhibitors and Substrates of Cytochrome P450 2C9 (AID 883). Note: nearly all actives have a fitted effect of over 60% in size. Note: potency is the fitted concentration of half-maximal effect. Conditions: recombinant CYP2C9, luciferin-H luminescence, 60 min; series mostly up to 57.1 µM. The gist of the method: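 Signal: luciferase luminescence reporting luciferin produced by CYP2C9. Conditions: 10nM enzyme, Luciferin-H 100uM at KM, 25mM KPO4, 37C, 60 min NADPH-driven reaction. Reference: 57uM sulphaphenazole as 100% inhibition.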
Chain of Cytochrome P450 2C9 (Homo sapiens) (P11712 whole entry, looked up): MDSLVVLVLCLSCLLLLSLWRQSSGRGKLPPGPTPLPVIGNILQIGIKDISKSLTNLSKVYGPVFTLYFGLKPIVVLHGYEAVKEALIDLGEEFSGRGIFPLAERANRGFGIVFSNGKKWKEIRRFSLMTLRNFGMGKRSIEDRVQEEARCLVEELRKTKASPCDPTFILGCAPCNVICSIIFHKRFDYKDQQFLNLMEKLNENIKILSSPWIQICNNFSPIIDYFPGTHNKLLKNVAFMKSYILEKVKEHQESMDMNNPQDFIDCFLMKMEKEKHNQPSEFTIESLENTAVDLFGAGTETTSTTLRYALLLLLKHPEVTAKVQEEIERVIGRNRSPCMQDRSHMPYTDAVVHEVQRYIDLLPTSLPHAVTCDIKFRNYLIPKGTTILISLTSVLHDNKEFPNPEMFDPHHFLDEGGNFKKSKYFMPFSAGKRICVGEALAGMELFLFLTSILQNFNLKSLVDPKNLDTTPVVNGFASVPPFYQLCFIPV

In test [9] the target is Cytochrome P450 3A4 (Homo sapiens) (UniProt P08684). As to the kind of experiment: qHTS Assay for Inhibitors and Substrates of Cytochrome P450 3A4 (AID 884). Note: nearly all actives have a fitted effect of over 50% in size. Note: potency is the fitted concentration of half-maximal effect. The following applies: recombinant CYP3A4, Luciferin-PPXE luminescence; series mostly up to 57.1 µM. In short, it runs like this: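 20 nM human CYP3A4 with 25 uM Luciferin-PPXE (at KM) in 200 mM KPO4, preincubated 10 min with compound; NADPH regeneration started a 60 min RT reaction. Luciferin detected by luminescence, normalized to 57 uM ketoconazole as full inhibition.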
Chain of Cytochrome P450 3A4 (Homo sapiens) (P08684 whole entry, looked up): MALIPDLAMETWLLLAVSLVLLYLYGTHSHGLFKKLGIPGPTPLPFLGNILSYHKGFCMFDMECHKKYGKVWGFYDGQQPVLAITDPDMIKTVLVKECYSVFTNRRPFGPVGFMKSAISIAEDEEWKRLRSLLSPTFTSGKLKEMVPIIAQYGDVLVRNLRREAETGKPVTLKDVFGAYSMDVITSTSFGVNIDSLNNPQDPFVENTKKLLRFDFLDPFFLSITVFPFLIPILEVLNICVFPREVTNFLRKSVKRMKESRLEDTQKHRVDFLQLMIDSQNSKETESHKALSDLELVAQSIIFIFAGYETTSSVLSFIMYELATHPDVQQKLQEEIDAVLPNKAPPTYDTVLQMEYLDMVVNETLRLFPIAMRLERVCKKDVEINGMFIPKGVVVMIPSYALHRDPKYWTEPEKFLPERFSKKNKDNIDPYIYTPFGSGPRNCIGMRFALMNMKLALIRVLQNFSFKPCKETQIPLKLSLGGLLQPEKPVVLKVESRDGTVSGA

The target is the same in test [10]. As to the kind of experiment: qHTS Assay for Activators of Cytochrome P450 3A4 (AID 885). Note: nearly all actives have a fitted effect of over 65% in size. Conditions: recombinant CYP3A4, Luciferin-PPXE luminescence, 60 min; series mostly up to 57.1 µM. The gist of the method: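 Human CYP3A4 (20 nM) with Luciferin-PPXE at 25 uM (its KM) in 200 mM KPO4; 10 min compound preincubation, then NADPH regeneration and 60 min reaction at RT. Luciferin read by luminescence; normalized to 57 uM ketoconazole full inhibition.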

Test [11] addresses Cytochrome P450 2C19 (Homo sapiens) (UniProt P33261). As to the kind of experiment: qHTS Assay for Inhibitors and Substrates of Cytochrome P450 2C19 (AID 899). Note: potency is the fitted concentration of half-maximal effect; nearly all actives have a fitted effect of over 60% in size. Conditions: recombinant CYP2C19, luciferin-H EGE luminescence; series mostly up to 57.1 µM. The gist of the method:
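Signal comes from luciferase acting on luciferin released by CYP2C19-mediated hydroxylation of Luciferin-H EGE, 10uM (KM). Assay mix: 5nM enzyme, 50mM KPO4; 60 min at 37C with NADPH regeneration. Data normalized against 57uM ketoconazole.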

The target of test [12] is Dual specificity protein kinase CLK4 (Homo sapiens) (UniProt Q9HAZ1). Description: qHTS Assay for Inhibitors of CDC-like Kinase 4 (Kinase-Glo Assay) (AID 1770). Note: nearly all actives have a fitted effect of over 65% in size. Note: potency is the fitted concentration of half-maximal effect. Conditions: recombinant Clk4, Kinase-Glo ATP depletion luminescence; series mostly up to 66.7 µM. In short, it runs like this: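 Luminescent ATP-depletion read-out (Kinase-Glo) after 4.5 h room-temperature reaction of Clk4 (25 nM final) with RS peptide (100 uM) and ATP (1 uM), pH 7.5 Tris buffer with MgCl2 and DTT.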
Chain of Dual specificity protein kinase CLK4 (Homo sapiens) (Q9HAZ1 whole entry, looked up): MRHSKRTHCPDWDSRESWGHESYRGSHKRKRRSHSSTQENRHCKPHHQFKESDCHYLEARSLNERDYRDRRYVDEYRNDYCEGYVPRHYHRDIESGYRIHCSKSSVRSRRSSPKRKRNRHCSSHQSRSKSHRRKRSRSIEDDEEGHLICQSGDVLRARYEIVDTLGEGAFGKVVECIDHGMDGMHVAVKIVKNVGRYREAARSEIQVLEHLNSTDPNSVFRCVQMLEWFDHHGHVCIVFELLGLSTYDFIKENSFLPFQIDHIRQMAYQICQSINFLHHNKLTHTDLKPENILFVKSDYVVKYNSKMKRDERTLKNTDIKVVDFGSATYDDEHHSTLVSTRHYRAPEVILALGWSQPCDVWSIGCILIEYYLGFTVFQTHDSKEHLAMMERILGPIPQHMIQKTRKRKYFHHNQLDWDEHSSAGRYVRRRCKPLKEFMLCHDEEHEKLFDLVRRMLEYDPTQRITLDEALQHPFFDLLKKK

The target is the same in test [13]. Description: qHTS Assay for Inhibitors of CDC-like Kinase 4 (ADP-Glo Assay) (AID 1771). Note: nearly all actives have a fitted effect of over 70% in size. Note: potency is the fitted concentration of half-maximal effect. Conditions: recombinant CLK4, ADP-Glo luminescence; series mostly up to 80 µM. In short, it runs like this: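 25 nM Clk4 with 100 uM RS repeat peptide and 1 uM ATP (final) in buffer with 2 mM MgCl2, 0.5 mM EGTA, 2.5 mM DTT, 0.01% Triton X-100; 1 h at room temperature; ADP-Glo luminescence for ADP formed.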

The target is the same in test [14]. As to the kind of experiment: qHTS Assay for Inhibitors of CDC-like Kinase 4 (ADP-FP Assay) (AID 1795). Note: nearly all actives have a fitted effect of over 60% in size. Note: potency is the fitted concentration of half-maximal effect. Conditions: Transcreener ADP fluorescence polarization; series mostly up to 50 µM. The gist of the method:
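Kinase activity was measured as ADP production using Transcreener orange tracer (4 nM) and ADP antibody (1 ug/mL) fluorescence polarization, with ADP calculated from a calibration curve. The 1 h reaction contained 6.25 nM Clk4, 1 uM ATP and 100 uM RS peptide at pH 7.5 with Mg2+.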

For test [15], the target named is Ubiquitin carboxyl-terminal hydrolase 1 (Homo sapiens) (UniProt O94782). Description: Inhibitors of USP1/UAF1: Pilot qHTS (AID 504865).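 Note: rhodamine fluorescence freed from ubiquitin-rhodamine substrate followed over time; top concentration of the series differs between compounds; % is set by controls: 0 for no effect and ±100 for the full control effect; nearly all actives have a fitted effect of over 35% in size.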 Conditions: purified USP1/UAF1, Ub-rhodamine cleavage fluorescence; series mostly up to 54.9 µM. In short, it runs like this: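 Deubiquitinase activity followed as kinetic rhodamine fluorescence release from 150 nM Ub-Rho. 1 nM USP1/UAF1 with compound, after 15 min room-temperature preincubation, in HEPES pH 7.8 buffer containing TCEP, EDTA, BSA and Tween-20.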

Test [16] can be described thus: AP1 Signaling Pathway (AID 357; active = well fitted curve in either direction with a large enough effect, not every such curve was filed as active;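 note: ME-180 reporter cells stimulated with EGF at its EC50 level; % is set by controls: 0 for no effect and ±100 for the full control effect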). The following applies: ME-180 (cervical carcinoma) AP-1-bla reporter, EGF-induced, beta-lactamase ratio, 5 h; at 7.69 µM (top of the series) unless noted. The gist of the method:
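First, ME-180 AP-1-bla cells were cultured overnight at 37 °C in low-serum Opti-MEM. Next, titrated compounds with EC50 EGF were incubated 5 hours. Finally, CCF4 was added for 2.5 hours and the 460/530 nm ratio recorded.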

Test [17] deals with Mitogen-activated protein kinase 10 (Mus musculus) (UniProt Q61831). Description: JNK3 AlphaScreen Assay (AID 530; active = well fitted curve in either direction with a large enough effect, not every such curve was filed as active;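 note: kinase came from lysate of stimulated human HepG2 cells; signal reports phosphorylation of biotinylated GST-cJun 1-79 at Ser73 with 10 µM ATP; % is set by controls: 0 for no effect and ±100 for the full control effect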). Conditions: JNK3 lysate, c-Jun phosphorylation; series mostly up to 57.1 µM. In short, it runs like this: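 Pre-activated (IL-1β/TNFα) JNK3 in HepG2 lysates phosphorylates biotin-GST-cJun(1-79), 10 uM ATP; anti-phospho-cJun(Ser73) AlphaScreen read at room temperature, pH 7.6 Tris buffer. Compounds pre-incubated 15 min as titrations.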

For test [18], the target named is Cytochrome P450 2D6 (Homo sapiens) (UniProt P10635). Description: qHTS Assay for Inhibitors and Substrates of Cytochrome P450 2D6 (AID 891). Note: potency is the fitted concentration of half-maximal effect; nearly all actives have a fitted effect of over 60% in size. Conditions: recombinant CYP2D6, luciferin-ME EGE luminescence; series mostly up to 57.1 µM. In short, it runs like this:
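Human CYP2D6 (5 nM) with 30 uM Luciferin-ME EGE (at Km) in 100 mM KPO4, compound preincubated 10 min, then NADPH regeneration system for 60 min at room temperature. Luciferin read by luminescence; normalized to 1.43 uM quinidine.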

Test [19] can be described thus: NCATS anti-infectives library activity on HEK293 viability as a counter-qHTS vs the C. elegans viability qHTS (AID 1745854). The following applies: HEK293 viability counter-screen; series mostly up to 41.8 µM. The gist of the method: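 HEK293 cells (1,500/well) exposed 24 hr at 37C to 1:5 titrations, up to 41.7 uM final; counter-screen to a C. elegans viability qHTS. Viability by CellTiter-Glo luminescence after 10 min at room temperature; digitonin as control.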

Unmarked numbers belong to inactive results. Records with an inconclusive call do not appear. Calls of active or inactive are those of the source. Unless noted, calls come from the whole dose curve; as a rule, active = well fitted curve in the direction sought with a large enough effect; inconclusive = small, poorly fitted or top-dose-only effect, or another doubt; inactive = no such curve, though single readings can be large; an effect the other way counts as inactive or inconclusive. Where only a bound is given, the exact number is not on record here.

Chain of Cytochrome P450 1A2 (Homo sapiens) (P05177 whole entry, looked up): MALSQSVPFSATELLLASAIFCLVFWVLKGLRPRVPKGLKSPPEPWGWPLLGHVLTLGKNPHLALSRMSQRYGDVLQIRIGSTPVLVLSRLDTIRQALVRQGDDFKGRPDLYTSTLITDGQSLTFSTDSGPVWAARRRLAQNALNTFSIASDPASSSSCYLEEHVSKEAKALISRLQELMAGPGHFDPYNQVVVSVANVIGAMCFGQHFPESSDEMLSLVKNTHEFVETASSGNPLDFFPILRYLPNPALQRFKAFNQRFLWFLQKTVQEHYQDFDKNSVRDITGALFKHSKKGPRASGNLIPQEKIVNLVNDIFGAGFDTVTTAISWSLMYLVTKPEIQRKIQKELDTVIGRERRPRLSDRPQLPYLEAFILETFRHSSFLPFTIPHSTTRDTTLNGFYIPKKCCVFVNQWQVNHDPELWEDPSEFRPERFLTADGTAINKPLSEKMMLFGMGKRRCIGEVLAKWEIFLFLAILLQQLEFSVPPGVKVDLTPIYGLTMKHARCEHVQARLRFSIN
Chain of Glucocorticoid receptor (Homo sapiens) (P04150 whole entry, looked up): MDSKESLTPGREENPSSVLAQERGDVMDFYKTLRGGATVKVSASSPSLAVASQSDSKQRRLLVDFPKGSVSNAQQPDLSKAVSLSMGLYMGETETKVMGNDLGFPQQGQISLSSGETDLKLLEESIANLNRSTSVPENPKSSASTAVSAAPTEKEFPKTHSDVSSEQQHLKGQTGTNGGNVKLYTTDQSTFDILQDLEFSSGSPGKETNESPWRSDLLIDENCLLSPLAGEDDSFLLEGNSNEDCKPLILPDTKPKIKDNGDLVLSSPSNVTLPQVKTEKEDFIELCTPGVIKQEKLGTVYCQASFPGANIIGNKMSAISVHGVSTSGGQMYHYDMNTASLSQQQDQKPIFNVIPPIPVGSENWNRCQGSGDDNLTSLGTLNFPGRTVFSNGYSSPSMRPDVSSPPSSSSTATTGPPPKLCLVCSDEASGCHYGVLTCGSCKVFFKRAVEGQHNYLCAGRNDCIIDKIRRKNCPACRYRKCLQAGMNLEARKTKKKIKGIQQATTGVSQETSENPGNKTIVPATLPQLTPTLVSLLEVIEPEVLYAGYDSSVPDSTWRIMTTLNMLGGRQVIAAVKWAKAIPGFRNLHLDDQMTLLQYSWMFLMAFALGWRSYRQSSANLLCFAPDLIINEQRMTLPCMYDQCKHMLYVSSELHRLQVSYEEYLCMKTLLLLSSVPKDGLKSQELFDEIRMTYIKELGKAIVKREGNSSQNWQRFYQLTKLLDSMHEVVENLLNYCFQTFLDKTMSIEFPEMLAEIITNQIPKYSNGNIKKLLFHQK
Chain of 3',5'-cyclic-AMP phosphodiesterase 4B (Homo sapiens) (Q07343 whole entry, looked up): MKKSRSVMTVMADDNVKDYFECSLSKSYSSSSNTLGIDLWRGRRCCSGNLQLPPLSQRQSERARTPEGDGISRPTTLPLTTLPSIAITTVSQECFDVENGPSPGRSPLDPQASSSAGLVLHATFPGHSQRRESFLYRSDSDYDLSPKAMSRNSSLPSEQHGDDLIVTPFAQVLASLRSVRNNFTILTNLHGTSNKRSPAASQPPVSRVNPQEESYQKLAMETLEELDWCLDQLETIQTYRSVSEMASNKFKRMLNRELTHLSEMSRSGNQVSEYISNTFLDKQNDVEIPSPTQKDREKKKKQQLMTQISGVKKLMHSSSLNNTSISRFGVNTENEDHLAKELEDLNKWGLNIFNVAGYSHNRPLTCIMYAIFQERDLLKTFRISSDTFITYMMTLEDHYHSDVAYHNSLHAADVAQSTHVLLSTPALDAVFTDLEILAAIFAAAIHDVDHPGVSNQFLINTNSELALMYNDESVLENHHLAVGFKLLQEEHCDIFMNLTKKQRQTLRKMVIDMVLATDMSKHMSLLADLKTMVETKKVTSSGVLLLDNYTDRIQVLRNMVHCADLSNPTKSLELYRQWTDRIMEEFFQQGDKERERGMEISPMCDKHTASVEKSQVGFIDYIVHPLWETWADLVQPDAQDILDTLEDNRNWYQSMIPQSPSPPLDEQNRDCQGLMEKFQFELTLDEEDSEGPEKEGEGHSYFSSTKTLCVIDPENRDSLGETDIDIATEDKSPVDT
Chain of Lysosomal acid glucosylceramidase (Homo sapiens) (P04062 whole entry, looked up): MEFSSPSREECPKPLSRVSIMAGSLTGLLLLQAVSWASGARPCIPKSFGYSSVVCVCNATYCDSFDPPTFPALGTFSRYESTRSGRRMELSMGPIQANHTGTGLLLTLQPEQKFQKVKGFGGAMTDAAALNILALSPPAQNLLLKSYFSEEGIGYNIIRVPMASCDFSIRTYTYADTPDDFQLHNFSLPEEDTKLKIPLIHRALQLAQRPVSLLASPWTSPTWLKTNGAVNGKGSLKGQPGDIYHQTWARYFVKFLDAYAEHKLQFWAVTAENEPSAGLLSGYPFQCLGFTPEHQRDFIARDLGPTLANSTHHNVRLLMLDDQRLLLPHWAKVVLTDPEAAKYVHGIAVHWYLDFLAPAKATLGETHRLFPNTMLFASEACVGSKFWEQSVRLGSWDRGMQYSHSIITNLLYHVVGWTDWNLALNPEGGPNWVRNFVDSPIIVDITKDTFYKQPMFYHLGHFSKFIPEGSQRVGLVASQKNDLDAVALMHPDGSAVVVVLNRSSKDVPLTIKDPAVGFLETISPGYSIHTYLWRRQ
Chain of Cytochrome P450 2C19 (Homo sapiens) (P33261 whole entry, looked up): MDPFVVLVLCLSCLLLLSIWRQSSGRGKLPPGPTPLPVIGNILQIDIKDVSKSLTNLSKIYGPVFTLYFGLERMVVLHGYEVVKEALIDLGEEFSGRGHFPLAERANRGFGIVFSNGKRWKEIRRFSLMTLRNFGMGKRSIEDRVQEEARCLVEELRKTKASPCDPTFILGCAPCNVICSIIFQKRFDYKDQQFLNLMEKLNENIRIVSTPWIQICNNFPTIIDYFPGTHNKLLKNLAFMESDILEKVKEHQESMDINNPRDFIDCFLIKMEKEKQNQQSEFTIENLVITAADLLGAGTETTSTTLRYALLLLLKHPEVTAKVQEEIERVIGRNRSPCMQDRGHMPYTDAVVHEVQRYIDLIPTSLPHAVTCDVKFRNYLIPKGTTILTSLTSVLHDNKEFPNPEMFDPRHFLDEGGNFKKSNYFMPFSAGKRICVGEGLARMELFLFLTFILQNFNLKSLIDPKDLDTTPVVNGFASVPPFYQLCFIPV
Chain of Cytochrome P450 2D6 (Homo sapiens) (P10635 whole entry, looked up): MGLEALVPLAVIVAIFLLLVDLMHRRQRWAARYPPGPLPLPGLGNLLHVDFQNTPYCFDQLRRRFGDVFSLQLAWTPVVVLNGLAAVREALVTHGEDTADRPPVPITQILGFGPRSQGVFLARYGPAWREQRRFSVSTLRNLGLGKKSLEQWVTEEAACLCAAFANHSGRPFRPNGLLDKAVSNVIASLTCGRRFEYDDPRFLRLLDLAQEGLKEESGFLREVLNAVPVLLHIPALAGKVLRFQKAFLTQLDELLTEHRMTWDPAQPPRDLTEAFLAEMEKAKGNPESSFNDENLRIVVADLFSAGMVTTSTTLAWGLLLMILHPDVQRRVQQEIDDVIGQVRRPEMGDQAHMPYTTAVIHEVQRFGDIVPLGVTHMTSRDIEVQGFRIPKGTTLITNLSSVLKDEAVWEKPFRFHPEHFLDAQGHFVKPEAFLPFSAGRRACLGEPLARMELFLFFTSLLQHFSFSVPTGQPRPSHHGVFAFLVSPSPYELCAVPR

For `COc1cccc(Cn2c(=O)cnc3cnc(Nc4cccc(OC)c4)nc32)c1`, the Potency was more than 11.4 µM in test [1]; 3.98 µM (active) in test [2]; more than 9.22 µM in [5]; more than 46 µM in test [6]; 2 µM (active) in test [8]; 2 µM (active) in test [9]. For the same compound, the Potency is 3.98 µM (active) in test [11], 2.24 µM (active) in [12], 2.24 µM (active) in [13] and 2 µM (active) in test [14]. The activity change, negative = inhibition in test [3] was 15.4%. The outcome in test [4] and in test [10] was inactive. Also, the Potency entry in test [7] and in test [15] was “inactive” throughout.
For `Cn1c(=O)c(-c2ccccc2)nc2cnc(N3CCOCC3)nc21`, the Potency in test [1] was more than 11.4 µM; in test [2], 2 µM (active); in [5], more than 9.22 µM. In addition, the activity change, negative = inhibition is -2.38% in test [16] and 3.19% in test [3]. For the same compound, in test [4], the result was inactive. Moreover, the Potency result in [7], in [9], in [12], in test [13], in [14] and in test [15] was “inactive” each time.
As to `CCNc1ncc2nc(-c3ccccc3)c(=O)n(CCC#N)c2n1`, the Potency in test [1] is more than 11.4 µM; in test [2], 3.16 µM (active); in test [6] it was more than 46 µM; in test [18] it was 501 nM (active). The activity change, negative = inhibition in [16] is -3.6%. The Potency result in test [17], in [12], in test [13], in test [14] and in test [15] was “inactive” throughout. Also, the result in test [10] was inactive.
As for `COc1cccc(-c2nc(N(C)C)c3ccccc3n2)c1`, the Potency in test [1] is more than 11.4 µM; in test [2] it was 0.251 µM (active); in test [5] it was more than 46 µM; in test [9], 5.01 µM (active); in test [12], 11.2 µM (active); in test [13], 7.08 µM (active). Moreover, the Potency in test [14] is 11.2 µM (active). For the same compound, the results for the activity change, negative = inhibition in test [16], in test [3] and in test [8] were 15.5%, -14.5% and 45.3% [at 2.29 µM], respectively. The Potency result in test [17] and in test [7] was “inactive” each time. For the same compound, the result in test [10] was inactive.
As for `O=c1ccc2cc3ccoc3cc2o1`, the Potency in test [2] was 0.0316 µM (active); in test [5] it was more than 46 µM; in [6] it was more than 46 µM; in test [8], 7.94 µM (active); in test [9] it was 31.6 µM (active); in test [18] it was 2000 nM (active). The Potency in [11] is 3.98 µM (active). Further, the Potency result in test [17] and in test [19] was “inactive” each time. Moreover, the result in [10] was inactive.
For the compound `C=C[C@@H]1C[C@]1(NC(=O)[C@@H]1C[C@@H]2CN1C(=O)[C@H](C(C)(C)C)NC(=O)O[C@@H]1C[C@H]1CCCCCc1nc3ccc(OC)cc3nc1O2)C(=O)NS(=O)(=O)C1CC1`, the Potency result in [19] was “inactive”.
With `Clc1ccccc1-c1nc(-n2ccnc2)c2ccccc2n1`, the Potency is more than 11.4 µM in test [1]; 0.158 µM (active) in test [2]; more than 46 µM in test [5]; 0.501 µM (active) in test [9]; 7.94 µM (active) in test [11]; 1.26 µM (active) in test [12]. Also, the Potency in [13] is 2.24 µM (active); in test [14], 1 µM (active). In addition, the activity change, negative = inhibition in test [16] is -5.23%; in [3] it was -17.9%. Further, the outcome in test [4] and in [10] was inactive. The Potency entry in [17] and in test [15] was “inactive” in each case.
